Values without a mark were called inactive.
System: Vero E6 infected with SARS-CoV-2
Assay: inhibition of SARS-CoV-2 cytopathic effect; higher = more antiviral protection, active = above 15
Conditions: 48 h

SMILES	inhibition of SARS-CoV-2 cytopathic effect (1 nM)	inhibition of SARS-CoV-2 cytopathic effect (8.33 nM)	inhibition of SARS-CoV-2 cytopathic effect (100 nM)	inhibition of SARS-CoV-2 cytopathic effect (833.33 nM)	inhibition of SARS-CoV-2 cytopathic effect (10000 nM)
N[C@@H](CCC(=O)N[C@@H](CS)C(=O)NCC(=O)O)C(=O)O [glutathione]	0.94%	0.93%	1.6%	-0.69%	1.39%
CC(C)C[C@H](NC(=O)[C@H](Cc1ccccc1)NC(=O)c1cnccn1)B(O)O [bortezomib]	1.7%	11%	32.8% (active)	27.1% (active)	12.7%
C=CC[C@]1(O)CC[C@H]2[C@@H]3CCC4=CC(=O)CCC4=C3C=C[C@@]21C [altrenogest]	-0.68%	-1.12%	-0.94%	0.13%	4.81%
CN/C(=N\CCSCc1nc[nH]c1C)NC#N [cimetidine]	0.42%	-1.81%	-0.46%	2.3%	-1.84%
NC1(c2ccc(-c3nc4ccn5c(=O)[nH]nc5c4cc3-c3ccccc3)cc2)CCC1	-1.08%	0.48%	2.84%	1.79%	24.5% (active)
CCCCc1ccc(NS(=O)(=O)c2ccc(F)cc2)cc1	-1.42%	-2.12%	-1.58%	-3.93%	-1.95%
O=S(=O)(O)c1ccc2[nH]c(-c3ccccc3)nc2c1 [phenylbenzimidazole-sulfonic-acid]	-0.84%	2.98%	1.91%	4.9%	-7.89%
COc1ccc(CNC(=O)Nc2ncc([N+](=O)[O-])s2)cc1	-1.91%	2.48%	-0.26%	-1.47%	2.28%
CC(O)CN1CCN(CC(=O)[O-])CCN(CC(=O)[O-])CCN(CC(=O)[O-])CC1.[Gd+3] (stereo not given) [gadoteridol]	0.66%	-0.76%	0.17%	0.32%	-3.99%

Reference: the supplement of paper PMC13380429
